The values below come from PubChem BioAssay (Tox21).

The nature of experiment [1]: cAMP Responsive Elements (CRE) small molecule antagonists, cell-based qHTS assay: qHTS cell viability counter screen (AID 2060913). Also: nearly all actives have a fitted effect of over 40% in size. In short, it runs like this:
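Cytotoxicity counter screen multiplexed with the CRE-bla antagonist read: HEK293T cells in DMEM with dialyzed FBS and 25 mM HEPES were treated 3 hrs under 0.25 uM final NKH477, then viability measured by CellTiter-Glo luminescence.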

The nature of experiment [2]: cAMP Responsive Elements (CRE) small molecule agonists, cell-based qHTS assay: qHTS cell viability counter screen (AID 2060914). Also: nearly all actives have a fitted effect of over 50% in size. The procedure, abridged: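 Luminescence read-out (CellTiter-Glo, 30 min RT) of ATP-based viability in CRE-bla HEK 293T cells, run in the same wells as the β-lactamase reporter assay after 3 h compound treatment at 37 °C.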
(In general: In qHTS, concentration-response curves come from the screen itself.)

Records with an inconclusive call do not appear. Unmarked numbers belong to inactive results. The source made the active and inactive calls. Calls follow the shape of the dose curve; as a rule, active = well fitted cell-killing curve with a large enough effect in the repeat runs; inconclusive = weak or mixed curves, or effect the other way; inactive = flat fitted curve, though single readings scatter.
% is scaled to controls: 0 for no effect and ±100 for the full control effect.

Consider `SCCOCCOCCS`, for which the Potency entry in experiment [1] and in experiment [2] was “inactive” throughout.
In the case of `NCCN1CCNCC1`, the Potency result in experiment [1] and in experiment [2] was “inactive” throughout.
On to `c1ccc(Nc2ccccc2)cc1`, for which the Potency entry in experiment [1] and in experiment [2] was “inactive” throughout.
As for `Nc1ccccc1S(=O)(=O)c1ccccc1`, the Potency result in experiment [1] and in experiment [2] was “inactive” in each case.
Turning to `C=C1CC/C=C(\C)CC[C@@H]2[C@@H]1CC2(C)C`, the Potency entry in experiment [1] and in experiment [2] was “inactive” in each case.
Take `CC1(C)CCC(C)(C)c2cc(NC(=O)c3ccc(C(=O)O)cc3)ccc21`: the Potency result in experiment [1] and in experiment [2] was “inactive” throughout.
For `O=C1CCCc2ccccc21`, the Potency result in experiment [1] and in experiment [2] was “inactive” each time.
`O=C(O)CN(CCN(CC(=O)O)CC(=O)O)CCN(CC(=O)O)CC(=O)O`: the viability change, negative = cytotoxic in experiment [1] is 8.32% [at 18.9 µM]. For the same compound, in experiment [2], the activity change, negative = cytotoxicity was 3.54% [at 18.9 µM].
With `CCc1cc(Cl)c(OC)c(C(=O)NC[C@@H]2CCCN2CC)c1O`, the Potency entry in experiment [1] and in experiment [2] was “inactive” throughout.
`CCO[Si](OCC)(OCC)OCC`: the Potency entry in experiment [1] and in experiment [2] was “inactive” in each case.
`O=C1OC(=O)c2c(Cl)c(Cl)c(Cl)c(Cl)c21`: the Potency entry in experiment [1] and in experiment [2] was “inactive” each time.
Take `CCOC(=O)C(C#N)=C(c1ccccc1)c1ccccc1`: the Potency entry in experiment [1] and in experiment [2] was “inactive” in each case.
In the case of `CCC1(CO)COCOC1`, the Potency entry in experiment [1] and in experiment [2] was “inactive” each time.
For `C[C@@H](O)[C@H]1C(=O)N2C(C(=O)O)=C(SCCN=CN)C[C@H]12`, the Potency entry in experiment [1] and in experiment [2] was “inactive” in each case.
As for `O=C1N(c2ccccc2)c2ccccc2C1(Cc1ccncc1)Cc1ccncc1`, the Potency result in experiment [1] and in experiment [2] was “inactive” in each case.
With `O=C(OCC1CO1)C1CCCCC1C(=O)OCC1CO1` (configuration not stated), the Potency result in experiment [1] and in experiment [2] was “inactive” in each case.
For `OC[C@@H](O)[C@@H](O)CO`, the Potency result in experiment [1] and in experiment [2] was “inactive” in each case.
`CN1C(C(=O)Nc2ccccn2)=C(O)c2sccc2S1(=O)=O`: the Potency entry in experiment [1] and in experiment [2] was “inactive” in each case.
Consider `COc1ccc(CCC(=O)c2c(O)cc(O[C@@H]3O[C@H](CO)[C@@H](O)[C@H](O)[C@H]3O[C@@H]3O[C@@H](C)[C@H](O)[C@@H](O)[C@H]3O)cc2O)cc1O`, for which the Potency entry in experiment [1] and in experiment [2] was “inactive” each time.
As for `CCc1nc(N)nc(N)c1-c1ccc(Cl)cc1`, the Potency result in experiment [1] and in experiment [2] was “inactive” throughout.
In the case of `CCC(=O)OCCC(C)CCC=C(C)C` (configuration not stated), the Potency result in experiment [1] and in experiment [2] was “inactive” throughout.
Consider `CC(C)Cc1nccs1`, for which the Potency result in experiment [1] and in experiment [2] was “inactive” each time.
As for `Cc1ccc(NC(=O)c2ccc(CN3CCN(C)CC3)cc2)cc1Nc1nccc(-c2cccnc2)n1`, the Potency entry in experiment [1] and in experiment [2] was “inactive” throughout.
As for `OC[C@H]1O[C@@H](Oc2ccc(O)cc2)[C@H](O)[C@@H](O)[C@@H]1O`, the Potency result in experiment [1] and in experiment [2] was “inactive” each time.
Take `Cc1cccc(C)c1C`: the Potency entry in experiment [1] and in experiment [2] was “inactive” in each case.
Consider `COc1cccc(CCc2ccccc2OCC(CN(C)C)OC(=O)CCC(=O)O)c1` (configuration not stated), for which the Potency entry in experiment [1] and in experiment [2] was “inactive” each time.
Take `Oc1cn2c(n1)Nc1ccc(Cl)c(Cl)c1C2`: the viability change, negative = cytotoxic in experiment [1] is 7.34% [at 18.9 µM]. For the same compound, in experiment [2], the activity change, negative = cytotoxicity was -5.61% [at 18.9 µM].
As to `CCCCC(CC)COCCC#N` (configuration not stated), the Potency entry in experiment [1] and in experiment [2] was “inactive” in each case.
As to `O=C(/C=C/c1ccc([N+](=O)[O-])cc1)c1ccccc1`, the Potency entry in experiment [1] and in experiment [2] was “inactive” each time.
In the case of `CCCC(=O)OC/C=C(\C)CCC=C(C)C`, the Potency result in experiment [1] and in experiment [2] was “inactive” each time.
As to `CCCCCCCC/C=C\CCCCCCCC(=O)NCc1ccc(O)c(OC)c1`, the Potency result in experiment [1] and in experiment [2] was “inactive” throughout.
Turning to `CC(C)OC(=O)c1cc2c(OCC(O)CNC(C)(C)C)cccc2[nH]1` (configuration not stated), the Potency result in experiment [1] and in experiment [2] was “inactive” in each case.
Consider `CCCCOc1ccc(CC(=O)NO)cc1`, for which the Potency entry in experiment [1] and in experiment [2] was “inactive” throughout.
For the compound `CC(COc1ccc(C(C)(C)C)cc1)OS(=O)OCCCl` (configuration not stated), the Potency result in experiment [1] and in experiment [2] was “inactive” in each case.
As to `CNC(=O)c1cc(Oc2ccc(NC(=O)Nc3ccc(Cl)c(C(F)(F)F)c3)cc2)ccn1`, the Potency result in experiment [1] and in experiment [2] was “inactive” in each case.
Turning to `CC(C)(O)Cc1ccccc1`, the Potency result in experiment [1] and in experiment [2] was “inactive” each time.
Consider `COC(=O)c1ccccc1C(=O)c1ccc(OCCN2CCCCC2)cc1`, for which the Potency result in experiment [1] and in experiment [2] was “inactive” each time.
With `CC(=O)NCCCS(=O)(=O)O`, the Potency entry in experiment [1] and in experiment [2] was “inactive” each time.
With `CC1CCCNC1` (configuration not stated), the Potency entry in experiment [1] and in experiment [2] was “inactive” in each case.
Consider `O=C(O)C1(C(=O)Nc2ccc(Cl)cc2Cl)CC1`, for which the Potency result in experiment [1] and in experiment [2] was “inactive” throughout.
With `CCCCCCCCC(C)=O`, the Potency result in experiment [1] and in experiment [2] was “inactive” in each case.
With `CC[C@H]1CC[C@H](NCc2cc3c(cc2OC)[C@H]2C[C@H]2C(=O)N3C)[C@H](c2ccccc2)N1`, the Potency entry in experiment [1] and in experiment [2] was “inactive” each time.
Turning to `CC(C)C(=O)c1ccccc1`, the Potency result in experiment [1] and in experiment [2] was “inactive” in each case.
Consider `CC(C)C=O`, for which the Potency result in experiment [1] and in experiment [2] was “inactive” in each case.
For `CC(O)C(CO)C(C)O` (configuration not stated), the Potency entry in experiment [1] and in experiment [2] was “inactive” in each case.
For the compound `Oc1ccc2c(c1)OCO2`, the Potency entry in experiment [1] and in experiment [2] was “inactive” throughout.
For `O=C(O)Cc1ccc(-c2ccccc2)cc1`, the Potency result in experiment [1] and in experiment [2] was “inactive” in each case.
Regarding `CC1(C)C(=O)N(Cl)C(=O)N1Cl`, the Potency entry in experiment [1] and in experiment [2] was “inactive” throughout.
As to `CCN(CC)C(=O)Nc1ccc(OCC(O)CNC(C)(C)C)c(C(C)=O)c1` (configuration not stated), the Potency entry in experiment [1] and in experiment [2] was “inactive” each time.
For `O=S(=O)(O)CCO`, the Potency entry in experiment [1] and in experiment [2] was “inactive” in each case.
Consider `Nc1cccc(O)c1`, for which the Potency result in experiment [1] and in experiment [2] was “inactive” throughout.
Consider `C=CCOC(=O)c1ccc(C(=O)OCC=C)c(C(=O)OCC=C)c1`, for which the Potency result in experiment [1] and in experiment [2] was “inactive” in each case.
As to `COc1ccc(N=[N+]([O-])c2ccc(OC)cc2)cc1`, the Potency result in experiment [1] and in experiment [2] was “inactive” throughout.
`CCNC(=O)NCc1cccc(Cl)c1`: the Potency entry in experiment [1] and in experiment [2] was “inactive” in each case.
For the compound `NCCCC(N)(C(=O)O)C(F)F` (configuration not stated), the Potency entry in experiment [1] and in experiment [2] was “inactive” throughout.
In the case of `O=C(OCCCCCOC(=O)c1ccccc1)c1ccccc1`, the Potency entry in experiment [1] and in experiment [2] was “inactive” each time.
